Reference: PubChem BioAssay AID1159580 (chemical genetic matrix, 2015)
Values joined by “and” are separate entries in the source; they are usually repeats but may differ in a detail not shown here. Identical values can stand only once. Screen size: about 5,500 compounds; about 2,000 (36%) were called active. About 18% were inconclusive and are not listed. Cut-off read from the data, not from the text of the source: active = normalized growth mostly below about 0.91 (no sharp cut-off); inconclusive = no clear call, values can overlap the other calls; inactive = mostly above about 0.92. The list shows a part of the results.

Assay: chemical genetic growth profiling, strain panel (AID 1159580);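 note: tested at 20 µM; growth read once vehicle control cultures reached saturation at 30 °C; 1 = growth at the plate median or of vehicle wells; lower values mean less growth of the strain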
Details: S. cerevisiae deletion strains, growth OD
[1] = locus YAL013W, strain DEP1, stronger effect = lower value
[2] = locus YBR229C, strain ROT2, stronger effect = lower value
[3] = locus YDL101C, strain DUN1, stronger effect = lower value
[4] = locus YDL134C, strain PPH21, stronger effect = lower value
[5] = locus YDR150W, strain NUM1, stronger effect = lower value
[6] = locus YEL061C, strain CIN8, stronger effect = lower value
[7] = locus YGR078C, strain PAC10, stronger effect = lower value
[8] = locus YHR030C, strain SLT2, stronger effect = lower value
[9] = locus YHR087W, strain rtc3, stronger effect = lower value
[10] = locus YJL187C, strain SWE1, stronger effect = lower value
[11] = locus YJR043C, strain POL32, stronger effect = lower value
[12] = locus YJR075W, strain HOC1, stronger effect = lower value
[13] = locus YKL190W, strain CNB1, stronger effect = lower value
[14] = locus YLR039C, strain RIC1, stronger effect = lower value
[15] = locus YLR058C, strain SHM2 (second series), stronger effect = lower value
[16] = locus YLR085C, strain ARP6, stronger effect = lower value
[17] = locus YLR262C, strain YPT6, stronger effect = lower value
[18] = locus YML094W, strain GIM5, stronger effect = lower value
[19] = locus YMR219W, strain ESC1, stronger effect = lower value
[20] = locus YMR263W, strain SAP30, stronger effect = lower value
[21] = locus YNL153C, strain GIM3, stronger effect = lower value
[22] = locus YNL298W, strain CLA4 (second series), stronger effect = lower value
[23] = locus YNL322C, strain KRE1, stronger effect = lower value
[24] = locus YNR030W, strain Alg12, stronger effect = lower value
[25] = locus YPL055C, strain LGE1, stronger effect = lower value
[26] = locus YPL241C, strain CIN2, stronger effect = lower value
[27] = locus YPR135W, strain CTF4, stronger effect = lower value
[28] = locus YMR307W, strain GAS1, stronger effect = lower value

Measured: normalized growth

Cc1cccc(Cn2c(C)c(C)c(S(=O)(=O)c3ccccc3)c2N)c1C
inactive: [1] 1.03 | [2] 1.01 | [3] 0.98 | [4] 0.978 | [5] 1.01 | [6] 0.998 | [7] 1.03 | locus YGR229C, strain SMI1, stronger effect = lower value 0.984 | [8] 0.917 | [9] 1.01 | [10] 0.996 | [11] 1 | [12] 0.996 | [13] 0.987 | [14] 0.803 | [15] 0.999 | [17] 0.873 | [18] 1.05 | [19] 1.01 | [20] 1.01 | locus YNL128W, strain TEP1, stronger effect = lower value 0.998 | [21] 1.04 | [22] 0.98 | [23] 1 | [24] 1.01 | [25] 1.06 | [26] 1.03 | [27] 1.16
active: [16] 1.24 [resistant]

CCCS(=O)(=O)c1c(C)c(C)n(Cc2ccccc2)c1N
active: [16] 1.27 [resistant]
inactive: [1] 1.02 | [2] 1.01 | [3] 0.972 | [4] 0.999 | [5] 1 | [6] 0.999 | [7] 1 | [8] 1.06 | [9] 1 | [11] 0.997 | [12] 0.99 | [14] 1.05 | [15] 1 | [17] 1.03 | [18] 1.04 | [19] 1 | [20] 0.999 | [28] 1.14 | [21] 1 | [22] 1.02 | [23] 0.999 | [24] 1.02 | locus YOL006C, strain TOP1, stronger effect = lower value 1.2 | [25] 1.06 | [26] 1.1 | [27] 1.15

CCCCCCCCCCCCCCCC(=O)OC/C=C(C)/C=C/C=C(C)/C=C/C1=C(C)CCCC1(C)C
inactive: [1] 0.994 | locus YAL021C, strain ccr4, stronger effect = lower value 1.04 | locus YAL026C, strain drs2, stronger effect = lower value 1.02 | locus YAL030W, strain snc1, stronger effect = lower value 1.03 | locus YBL061C, strain skt5, stronger effect = lower value 1.02 | locus YBR009C, strain hhf1, stronger effect = lower value 0.995 | locus YBR021W, strain FUR4, stronger effect = lower value 0.977 | locus YBR023C, strain chs3, stronger effect = lower value 1 | locus YBR171W, strain sec66, stronger effect = lower value 1.02 | [2] 0.992 | locus YBR231C, strain swc5, stronger effect = lower value 0.931 | locus YBR279W, strain paf1, stronger effect = lower value 1.01 | locus YCL011C, strain gbp2, stronger effect = lower value 1 | locus YCL016C, strain dcc1, stronger effect = lower value 1 | locus YCL029C, strain bik1, stronger effect = lower value 0.999 | locus YCL069W, strain vba3, stronger effect = lower value 1.01 | locus YCR088W, strain abp1, stronger effect = lower value 1.02 | locus YDL005C, strain med2, stronger effect = lower value 1.03 | locus YDL035C, strain GPR1, stronger effect = lower value 0.978 | locus YDL040C, strain nat1, stronger effect = lower value 1.01 | locus YDL074C, strain BRE1, stronger effect = lower value 1 | [3] 0.993 | locus YDL185W, strain tfp1, stronger effect = lower value 0.992 | locus YDL192W, strain arf1, stronger effect = lower value 0.994 | locus YDR001C, strain nth1, stronger effect = lower value 1.02 | locus YDR069C, strain doa4, stronger effect = lower value 1 | locus YDR101C, strain arx1, stronger effect = lower value 1.02 | locus YDR137W, strain rgp1, stronger effect = lower value 1.03 | [5] 1 | locus YDR159W, strain sac3, stronger effect = lower value 0.963 | locus YDR162C, strain NBP2, stronger effect = lower value 0.973 | locus YDR195W, strain ref2 1.04 | locus YDR297W, strain sur2, stronger effect = lower value 1.03 | locus YDR318W, strain mcm21, stronger effect = lower value 0.999 | locus YDR334W, strain swr1, stronger effect = lower value 1.03 | locus YDR335W, strain msn5, stronger effect = lower value 1.04 | locus YDR388W, stronger effect = lower value 1.02 | locus YDR392W, strain spt3, stronger effect = lower value 1.05 | locus YDR502C, strain sam2, stronger effect = lower value 0.994 | locus YEL003W, strain gim4, stronger effect = lower value 1.01 | locus YEL037C, strain rad23, stronger effect = lower value 1.02 | locus YEL061C, strain CIN8 (second series), stronger effect = lower value 1.02 | [6] 0.993 | locus YER015W, strain faa2, stronger effect = lower value 1.02 | locus YER016W, strain bim1, stronger effect = lower value 1.02 | locus YER110C, stronger effect = lower value 0.985 | locus YER111C, strain swi4, stronger effect = lower value 1.02 | locus YER155C, strain BEM2 (second series), stronger effect = lower value 1.03 | locus YER155C, strain BEM2, stronger effect = lower value 0.998 | locus YER167W, strain BCK2, stronger effect = lower value 0.989 | locus YFR010W, strain ubp6, stronger effect = lower value 1.03 | locus YGL078C, strain dbp3, stronger effect = lower value 0.993 | locus YGL086W, strain mad1, stronger effect = lower value 1.01 | locus YGL167C, strain pmr1, stronger effect = lower value 1.02 | locus YGL173C, strain kem1, stronger effect = lower value 1.01 | locus YGL227W, strain vid30, stronger effect = lower value 1.01 | locus YGL240W, strain doc1, stronger effect = lower value 1.03 | locus YGL248W, strain PDE1, stronger effect = lower value 1 | locus YGL253W, strain hxk2, stronger effect = lower value 0.976 | locus YGR135W, strain pre9, stronger effect = lower value 0.929 | locus YGR252W, strain gcn5, stronger effect = lower value 1.04 | locus YHR013C, strain ard1, stronger effect = lower value 1.05 | locus YHR027C, strain rpn1, stronger effect = lower value 0.969 | [8] 0.995 and 0.963 | locus YHR079C, strain IRE1 (second series), stronger effect = lower value 1.01 | locus YHR079C, strain IRE1, stronger effect = lower value 0.925 | locus YHR094C, strain hxt1, stronger effect = lower value 0.983 | locus YHR129C, strain ARP1, stronger effect = lower value 0.999 | locus YHR142W, strain chs7, stronger effect = lower value 1.01 | locus YHR200W, strain rpn10, stronger effect = lower value 0.998 | locus YIL066C, strain RNR3, stronger effect = lower value 0.987 | locus YIL073C, strain SPO22, stronger effect = lower value 0.879 | locus YIL125W, strain kgd1, stronger effect = lower value 0.992 | locus YIR030C, strain dcg1, stronger effect = lower value 0.989 | locus YJL092W, strain hpr5, stronger effect = lower value 1.02 | locus YJL095W, strain BCK1 (second series), stronger effect = lower value 1.03 | locus YJL095W, strain BCK1, stronger effect = lower value 0.995 and 0.989 | locus YJL115W, strain asf1, stronger effect = lower value 1.02 | locus YJL129C, strain trk1, stronger effect = lower value 1.04 | locus YJL134W, strain LCB3, stronger effect = lower value 0.991 | locus YJL154C, strain vps35, stronger effect = lower value 1.02 | locus YJL164C, strain tpk1, stronger effect = lower value 0.996 | locus YJL166W, strain qcr8, stronger effect = lower value 1.04 | locus YJL168C, strain set2, stronger effect = lower value 0.994 | locus YJL187C, strain SWE1 (second series), stronger effect = lower value 1.01 | [10] 1.03 | [11] 0.995 | locus YJR066W, strain TOR1, stronger effect = lower value 0.901 | locus YKL009W, strain mrt4, stronger effect = lower value 0.993 | locus YKL068W, stronger effect = lower value 0.985 | locus YKL085W, strain MDH1 (second series), stronger effect = lower value 0.985 | locus YKL085W, strain MDH1, stronger effect = lower value 0.985 | locus YKL160W, strain elf1, stronger effect = lower value 1.02 | [13] 0.998 | locus YKR001C, strain vps1, stronger effect = lower value 0.991 | locus YKR026C, strain gcn3, stronger effect = lower value 1.03 | locus YKR091W, strain srl3, stronger effect = lower value 1.01 | locus YLL001W, strain dnm1, stronger effect = lower value 1.01 | locus YLL026W, stronger effect = lower value 0.975 | locus YLL041C, strain sdh2, stronger effect = lower value 1.02 | locus YLR027C, strain aat2, stronger effect = lower value 1.01 | [14] 1 | locus YLR058C, strain SHM2, stronger effect = lower value 0.988 | locus YLR102C, strain apc9, stronger effect = lower value 0.993 | locus YLR113W, strain HOG1, stronger effect = lower value 0.99 | locus YLR221C, strain rsa3, stronger effect = lower value 0.98 | locus YLR258W, strain gsy2, stronger effect = lower value 1 | locus YLR262C, strain YPT6 (second series), stronger effect = lower value 1.01 | [17] 1.04 | locus YLR268W, strain sec22, stronger effect = lower value 0.996 | locus YLR320W, strain mms22, stronger effect = lower value 1 | locus YLR330W, strain CHS5, stronger effect = lower value 0.993 | locus YLR342W, strain FKS1 (second series), stronger effect = lower value 0.993 | locus YLR342W, strain FKS1, stronger effect = lower value 1.02 | locus YLR357W, strain rsc2, stronger effect = lower value 0.994 | locus YLR370C, strain arc18, stronger effect = lower value 1.02 | locus YLR371W, strain rom2, stronger effect = lower value 1 | locus YLR384C, strain iki3, stronger effect = lower value 1.02 | locus YLR418C, strain cdc73, stronger effect = lower value 0.922 | locus YML016C, strain PPZ1, stronger effect = lower value 0.994 | locus YML032C, strain rad52, stronger effect = lower value 1.01 | locus YML120C, strain ndi1, stronger effect = lower value 1.05 | locus YML124C, strain tub3, stronger effect = lower value 0.993 | locus YMR058W, strain fet3, stronger effect = lower value 0.999 | locus YMR078C, strain ctf18, stronger effect = lower value 0.996 | locus YMR125W, strain sto1, stronger effect = lower value 1.01 | locus YMR129W, stronger effect = lower value 1.01 | locus YMR205C, strain PFK2, stronger effect = lower value 1.01 | locus YMR223W, strain ubp8, stronger effect = lower value 0.959 | locus YMR231W, strain pep5, stronger effect = lower value 1.02 | [20] 1 | [28] 1 | locus YNL067W, strain RPL9B, stronger effect = lower value 1.02 | locus YNL071W, strain lat1, stronger effect = lower value 0.97 | [21] 1.04 | locus YNL183C, strain NPR1, stronger effect = lower value 0.967 | locus YNL209W, strain ssb2, stronger effect = lower value 0.991 | locus YNL233W, strain BNI4, stronger effect = lower value 0.994 | locus YNL248C, strain rpa49, stronger effect = lower value 1.05 | locus YNL250W, strain rad50, stronger effect = lower value 1.01 | locus YNL271C, strain bni1, stronger effect = lower value 0.995 | locus YNL298W, strain CLA4, stronger effect = lower value 1 | locus YNL307C, strain MCK1, stronger effect = lower value 0.989 | locus YNL322C, strain KRE1 (second series), stronger effect = lower value 1.04 | locus YNR049C, strain mso1, stronger effect = lower value 1.02 | locus YNR052C, strain pop2, stronger effect = lower value 0.998 | locus YOL012C, strain htz1 0.785 | locus YOL147C, strain pex11, stronger effect = lower value 0.991 | locus YOR001W, strain rrp6, stronger effect = lower value 1.05 | locus YOR061W, strain CKA2, stronger effect = lower value 0.99 | locus YOR069W, strain VPS5, stronger effect = lower value 0.992 | locus YOR070C, strain gyp1, stronger effect = lower value 1.01 | locus YOR080W, strain dia2, stronger effect = lower value 1.02 | locus YOR083W, strain WHI5, stronger effect = lower value 0.984 | locus YOR106W, strain vam3, stronger effect = lower value 0.962 | locus YOR136W, strain idh2, stronger effect = lower value 1 | locus YOR144C, strain elg1, stronger effect = lower value 0.99 | locus YOR184W, strain ser1, stronger effect = lower value 0.991 | locus YOR231W, strain MKK1, stronger effect = lower value 0.974 | locus YOR265W, strain rbl2, stronger effect = lower value 1.02 | locus YOR270C, strain vph1, stronger effect = lower value 1.05 | locus YOR290C, strain snf2, stronger effect = lower value 1.03 | locus YOR316C, strain cot1, stronger effect = lower value 0.992 | locus YPL051W, strain arl3, stronger effect = lower value 1.02 | locus YPL078C, strain atp4, stronger effect = lower value 1.01 | locus YPL106C, strain sse1, stronger effect = lower value 1.07 | locus YPL240C, strain hsp82, stronger effect = lower value 1.01 | locus YPL256C, strain CLN2, stronger effect = lower value 0.916 | locus YPR119W, strain clb2, stronger effect = lower value 0.998 | locus YPR141C, strain kar3, stronger effect = lower value 0.983 | locus YPR163C, strain tif3, stronger effect = lower value 1 | locus YPR167C, strain met16, stronger effect = lower value 0.992 | strain wtn01, stronger effect = lower value 0.972
